The values that follow come from PubChem BioAssay (NCATS).

Each structure is given as a SMILES string. Results filed as inconclusive are left out. Values without a mark were called inactive. Active and inactive are the calls of the source. Calls come from the whole dose curve; as a rule, active = well fitted curve in the direction sought with a large enough effect; inconclusive = small, poorly fitted or top-dose-only effect, or another doubt; inactive = no such curve, though single readings can be large; an effect the other way counts as inactive or inconclusive.

For experiment [1], the target named is Calcium and integrin-binding protein 1 (Homo sapiens) (UniProt Q99828). Briefly: Primary qHTS for Identification of Calcium Integrin Binding Protein 1 (CIB1) Competitor (AID 1508620). Note: top concentration of the series differs between compounds. As to conditions: CIB1-GST / FITC-alphaIIb peptide fluorescence polarization; series mostly up to 57.7 µM. Put shortly: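 Fluorescence polarization competition: GST-tagged CIB1 (1 uM final) preincubated with compound 15 min at room temperature, then FITC-labelled alphaIIb peptide (100 nM final) added. After 15 min at room temperature, polarization read at Ex 480/Em 540.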
Calcium and integrin-binding protein 1 (Homo sapiens), sequence (Q99828 whole entry, looked up): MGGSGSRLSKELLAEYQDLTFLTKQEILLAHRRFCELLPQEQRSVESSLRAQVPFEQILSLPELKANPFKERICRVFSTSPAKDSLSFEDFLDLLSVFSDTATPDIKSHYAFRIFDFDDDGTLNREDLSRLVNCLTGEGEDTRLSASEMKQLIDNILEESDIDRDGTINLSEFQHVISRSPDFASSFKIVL

Experiment [2] in a line: Primary qHTS for inhibitors of nuclear receptor binding SET domain protein 2 (NSD2) in an isogenic RCH-ACV NSD2 p.E1099K mutant (9B) (AID 1645876). Note: nearly all actives have a fitted effect of over 70% in size. Note: potency is the fitted concentration of half-maximal effect. To be noted: RCH-ACV NSD2 E1099K (9B) viability, CellTiter-Glo, 72 h; series mostly up to 44.9 µM.
A short description of experiment [3]: Primary qHTS for inhibitors of nuclear receptor binding SET domain protein 2 (NSD2) in an RCH-ACV wild type WT cells (2C) (AID 1645877). Note: nearly all actives have a fitted effect of over 70% in size. Note: potency is the fitted concentration of half-maximal effect. To be noted: RCH-ACV (leukaemia line) NSD2 WT (2C) viability, CellTiter-Glo, 72 h; series mostly up to 44.9 µM.
% is set by controls: 0 for no effect and ±100 for the full control effect.

In the case of `COC(=O)C1=CO[C@@H](O[C@@H]2O[C@H](CO[C@@H]3O[C@H](CO)[C@@H](O)[C@H](O)[C@H]3O)[C@@H](O)[C@H](O)[C@H]2O)[C@@H]2C(CO)=CC[C@H]12`, the Potency result in experiment [1], in experiment [2] and in experiment [3] was “inactive” throughout.
As for `O=C(/C=C/N1C[C@@H]2C[C@@H]1CN2c1ccccn1)c1ccccc1O`, the Potency result in experiment [1], in experiment [2] and in experiment [3] was “inactive” each time.
As to `CC(=O)OCC1OC(OC2COC(OC3COC(OC4C(OC5C(CO)OC(OC6CCC7(C)C(CCC8(C)C7CC=C7C9CC(C)(C)CCC9(C(=O)OC9OC(CO)C(O)C(O)C9OC9OCC(OC%10OCC(O)(CO)C%10O)C(O)C9O)C(O)CC78C)C6(C)C)C(O)C5O)OCC(O)C4O)C(O)C3O)C(O)C2O)C(OC(=O)/C=C/c2ccccc2)C(O)C1OC(C)=O` (centres undefined), the activity change, negative = inhibition in experiment [1] was -1.97% [at 12.4 µM]. The figures for the Potency in experiment [2] and in experiment [3] were 1.25 µM (active) and 1.99 µM (active), respectively.
`O=C(O)c1cc(O[C@@H]2O[C@H](CO)[C@@H](O)[C@H](O)[C@H]2O)ccc1O`: the Potency result in experiment [1], in experiment [2] and in experiment [3] was “inactive” throughout.
In the case of `COC(=O)C(Cc1ccccc1)NC(=O)c1ccccc1` (centres undefined), the Potency result in experiment [1], in experiment [2] and in experiment [3] was “inactive” in each case.
`C[C@@H]1C[C@H]2OC(=O)[C@@]3(C)CCC[C@](C)(C23)[C@@]1(O)CCC1=CC(=O)OC1O` (some centres undefined): the Potency result in experiment [1], in experiment [2] and in experiment [3] was “inactive” throughout.
As to `OC[C@H]1O[C@@H](OCc2ccccc2)[C@H](O[C@@H]2OC[C@@H](O)[C@H](O)[C@H]2O)[C@@H](O)[C@@H]1O`, the Potency entry in experiment [1], in experiment [2] and in experiment [3] was “inactive” in each case.
On to `C=C1CCC[C@]2(C)CC[C@@](O)(C(=C)C(=O)O)C[C@@H]12`, for which the Potency result in experiment [1], in experiment [2] and in experiment [3] was “inactive” throughout.
With `C[C@@]12CC3(S(=O)(=O)O)OC(O1)[C@]1(COC(=O)c4ccccc4)[C@H]3C[C@]21O[C@@H]1O[C@H](CO)[C@@H](O)[C@H](O)[C@H]1O`, the Potency entry in experiment [1], in experiment [2] and in experiment [3] was “inactive” in each case.
For `C/C1=C\CC(C)(C)/C=C/C/C(C(=O)O)=C/CC1`, the Potency result in experiment [1], in experiment [2] and in experiment [3] was “inactive” in each case.
As for `Nc1nc2c(nc(Sc3ccc(Cl)cc3)n2[C@@H]2O[C@@H]3COP(=O)(O)O[C@H]3[C@H]2O)c(=O)[nH]1`, the Potency result in experiment [1], in experiment [2] and in experiment [3] was “inactive” each time.
In the case of `CC(C)C1CCC(C(=O)N[C@@H](Cc2ccccc2)C(=O)O)CC1` (some centres undefined), the Potency result in experiment [1], in experiment [2] and in experiment [3] was “inactive” each time.
Consider `CC1(C)COC(=O)[C@@H]1O[C@@H]1O[C@H](CO)[C@@H](O)[C@H](O)[C@H]1O`, for which the Potency result in experiment [1], in experiment [2] and in experiment [3] was “inactive” in each case.
